Values without a mark were called inactive. Results filed as inconclusive are left out. The source made the active and inactive calls. Unless noted, calls follow the shape of the dose curve; as a rule, active = well fitted curve in the direction sought with a large enough effect in the repeat runs; inconclusive = weak or mixed curves; inactive = no such curve, though single readings can be large; an effect the other way counts as inactive or inconclusive.

Experiment [1] in a line: qHTS assay to identify small molecule agonists of the hypoxia (HIF-1) signaling pathway - cell viability counter screen (AID 1224844; calls by dose curve; also: nearly all actives have a fitted effect of over 50% in size). The method, boiled down: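 HRE-bla ME-180 cells in medium with 0.5% dialyzed FBS were preincubated 5 hrs at 37C, exposed to compounds for 17 hrs, then viability was read as CellTiter-Glo luminescence after 30 min at room temperature, in the reporter wells.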
A general note: In qHTS, concentration-response curves come from the screen itself.

Experiment [2] is described as follows: qHTS assay to identify small molecule agonists of H2AX (AID 1224845; active = well fitted activation curve with a large enough effect in the signal ratio in the repeat runs, not every such curve was filed as active; the % refers to the signal ratio). Put shortly:
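Wild-type CHO-K1 cells, plated overnight, exposed 3hr at 37C to 15 concentrations (0.76% DMSO final). Lysed, then HTRF anti-pH2AX (S139) cryptate and anti-H2AX-d2 antibodies, 24 hr room temperature; 665/620 nm emission read.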

Experiment [3] in a line: qHTS assay to identify small molecule agonists of the hypoxia (HIF-1) signaling pathway (AID 1224846; active = well fitted activation curve with a large enough effect in the signal ratio in the repeat runs, not every such curve was filed as active; the % refers to the signal ratio). Put shortly:
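HRE-bla ME-180 cells (beta-lactamase reporter under hypoxia response element) were plated at 2,000 cells/well in medium with 0.5% dialyzed FBS, rested 5 hrs, then given compounds in DMSO for 17 hrs at 37C, 5% CO2. Reporter induction was read with CCF4-AM FRET substrate.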

A short description of experiment [4]: qHTS assay to identify small molecule agonists of H2AX - cell viability counter screen (AID 1224847; calls by dose curve; also: nearly all actives have a fitted effect of over 30% in size; also: potency is read from the fitted curve at half-maximal effect). Put shortly: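 Cytotoxicity counter screen in wild-type CHO-K1 cells: a 3 hr compound treatment at 37C across 15 concentrations, followed by CellTiter-Glo luminescence to gauge viable cells.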
Experiment [5] can be described thus: qHTS assay to identify small molecule antagonists of the estrogen related receptor (ERR) signaling pathway from Tox21 library (AID 1224848). Also: nearly all actives have a fitted effect of over 50% in size. Also: potency is read from the fitted curve at half-maximal effect. The method, boiled down:
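Luminescent reporter read-out (ONE-Glo) from NTP's ERR cell line after 18 h treatment at 37 C with DMSO-dissolved Tox21 compounds; cells pre-plated 6 h beforehand at 2,000 per well.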

Experiment [6] can be described thus: qHTS assay to identify small molecule agonists of the estrogen related receptor (ERR) signaling pathway from Tox21 library (AID 1224849; calls by dose curve; also: nearly all actives have a fitted effect of over 15% in size). To be noted: ERR reporter cell line, ONE-Glo luciferase, 18 h; at 92.4 µM (top of the series) unless noted. The method, boiled down:
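ERR reporter cell line (NTP) seeded, rested 6 h at 37 C/5% CO2, then pinned with Tox21 compounds in DMSO. After 18 h at 37 C, ONE-Glo luciferase luminescence was read following 30 min at room temperature.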

Experiment [7] can be described thus: qHTS RealTime-Glo MT Cell Viability Assay in HepG2 cells - 24 hour (AID 1224867). Also: nearly all actives have a fitted effect of over 50% in size. The method, boiled down: (§1)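 HepG2 suspension premixed with RealTime-Glo reagents is plated at 600 cells per well and left 5 h at 37 C/5% CO2. Compounds in DMSO then go in, and bioluminescence reflecting viable cell number is recorded over 40 h.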
A short description of experiment [8]: qHTS RealTime-Glo MT Cell Viability Assay in HEK293 cells - 32 hour (AID 1224868). Also: nearly all actives have a fitted effect of over 50% in size. Also: potency is read from the fitted curve at half-maximal effect. The method, boiled down: (§2)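 Reads taken at 0, 8, 16, 24, 32 and 40 h from the same wells. HEK293 cells (600/well) carried RealTime-Glo reagents from seeding, with compound added after a 5 h settle at 37 C.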
A short description of experiment [9]: A CellTox Green Cytotoxicity Assay to monitor cytotoxicity in HEK293 cells - 0 hour (AID 1224869). Also: nearly all actives have a fitted effect of over 50% in size. The method, boiled down: (§3)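 HEK293 cells premixed with CellTox Green dye were seeded at 600 cells/well and left 5 h at 37 C/5% CO2 before pin transfer of 23 nL compound in DMSO. Fluorescence from dye bound to dead-cell DNA was read during 40 h treatment.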
The nature of experiment [10]: qHTS RealTime-Glo MT Cell Viability Assay in HepG2 cells - 40 hour (AID 1224870). Also: nearly all actives have a fitted effect of over 50% in size. The method, boiled down: (§4)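 HepG2 cells (600/well) mixed with RealTime-Glo MT reagent, settled 5 h at 37 C/5% CO2 before compound addition. Nonlytic NanoLuc luminescence from viable-cell prosubstrate reduction read repeatedly during 40 h treatment at 37 C.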
The nature of experiment [11]: A CellTox Green Cytotoxicity Assay to monitor cytotoxicity in HEK293 cells - 40 hour (AID 1224871). Also: nearly all actives have a fitted effect of over 45% in size. Also: potency is read from the fitted curve at half-maximal effect. Put shortly: as §3
Experiment [12] in a line: qHTS RealTime-Glo MT Cell Viability Assay in HEK293 cells - 16 hour (AID 1224872). The method, boiled down:
as §2

Experiment [13] in a line: qHTS RealTime-Glo MT Cell Viability Assay in HepG2 cells - 8 hour (AID 1224873). Also: nearly all actives have a fitted effect of over 55% in size. The method, boiled down:
as §4

Experiment [14] in a line: qHTS RealTime-Glo MT Cell Viability Assay in HEK293 cells - 40 hour (AID 1224874). Also: nearly all actives have a fitted effect of over 50% in size. Also: potency is read from the fitted curve at half-maximal effect. To be noted: RealTime-Glo luminescence; max response: stronger effect = lower value. Put shortly: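 HEK293 cells mixed with RealTime-Glo reagents (NanoLuc plus cell-permeant prosubstrate) at 600 cells/well, preincubated 5 h at 37 C/5% CO2, then given 23 nL compound in DMSO. Nonlytic luminescence from viable cells was read at 0, 8, 16, 24, 32 and 40 h.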

The nature of experiment [15]: A CellTox Green Cytotoxicity Assay to monitor cytotoxicity in HEK293 cells - 24 hour (AID 1224875). Also: nearly all actives have a fitted effect of over 45% in size. The method, boiled down: as §3
Experiment [16] is described as follows: qHTS RealTime-Glo MT Cell Viability Assay in HepG2 cells - 32 hour (AID 1224877). Also: nearly all actives have a fitted effect of over 55% in size. Put shortly: as §1
Experiment [17] in a line: A CellTox Green Cytotoxicity Assay to monitor cytotoxicity in HepG2 cells - 24 hour (AID 1224878). Also: nearly all actives have a fitted effect of over 45% in size. Put shortly: (§5)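 HepG2 cells were seeded together with the CellTox Green dye at 600 cells/well, left 5 h at 37 C/5% CO2, then given compounds in DMSO. Fluorescence from dye bound to dead-cell DNA was read repeatedly over 40 h of treatment at 37 C.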
The nature of experiment [18]: A CellTox Green Cytotoxicity Assay to monitor cytotoxicity in HepG2 cells - 40 hour (AID 1224879). Also: nearly all actives have a fitted effect of over 40% in size. The method, boiled down: as §5
A short description of experiment [19]: A CellTox Green Cytotoxicity Assay to monitor cytotoxicity in HepG2 cells - 16 hour (AID 1224876). Also: nearly all actives have a fitted effect of over 45% in size. Put shortly: as §5
% is scaled to controls: 0 for no effect and ±100 for the full control effect.

In the case of `COc1cc(CC(C)N)cc2c1OCO2` (centres undefined), the Potency entry in experiment [1], in experiment [2], in experiment [4], in [5], in experiment [7] and in [8] was “inactive” throughout. Also, the Potency result in experiment [9], in [10], in experiment [11], in experiment [12], in experiment [13] and in [15] was “inactive” each time. The Potency result in [16], in [17] and in [18] was “inactive” in each case. Moreover, in experiment [3], the result was inactive. Besides, the activity change, positive = activation in experiment [6] was -3.18%. In [14], the max response is -17.7%.
As for `CO/C=C(/C(=O)OC)c1ccccc1COc1cccc(C(F)(F)F)n1`, the Potency entry in experiment [1], in experiment [2], in experiment [7], in [9], in experiment [15] and in [19] was “inactive” throughout. The Potency entry in experiment [16], in experiment [17] and in experiment [18] was “inactive” in each case. Also, in [3], the call was inactive. Besides, the Potency was 17.9 µM (active) in [4]; 0.485 µM (active) in experiment [5]; 19.5 µM (active) in [8]; 3.89 µM (active) in experiment [11]; 6.16 µM (active) in [14]. The activity change, positive = activation in experiment [6] was -45%.
Turning to `O=C(OC1CCCCC1)c1ccccc1C(=O)OC1CCCCC1`, the Potency entry in experiment [1], in [2], in experiment [7], in experiment [8], in experiment [9] and in experiment [11] was “inactive” throughout. Besides, the Potency result in [12], in [13], in experiment [15], in [19], in experiment [16] and in experiment [17] was “inactive” throughout. The Potency result in [18] was “inactive”. In experiment [3], the result was inactive. The Potency in [4] was 106 µM (active). In addition, the max response in [14] is -29.8%.
As for `N#CCc1ccccc1`, the Potency result in experiment [1], in experiment [2], in experiment [4], in experiment [7], in experiment [8] and in [9] was “inactive” in each case. The Potency entry in [10], in experiment [11], in [12], in experiment [13], in experiment [15] and in experiment [19] was “inactive” in each case. In addition, the Potency result in experiment [16], in [17] and in experiment [18] was “inactive” in each case. Besides, the outcome in [3] was inactive. Also, the max response in experiment [14] is 2.97%.
In the case of `C=CC(=O)OCC(C)C`, the Potency result in experiment [1], in experiment [2], in experiment [4], in [5], in [7] and in [8] was “inactive” throughout. For the same molecule, the Potency result in [9], in experiment [11], in experiment [12], in experiment [13], in [15] and in experiment [16] was “inactive” throughout. Further, the Potency result in experiment [17] and in experiment [18] was “inactive” each time. Moreover, the outcome in [3] was inactive. For the same molecule, in experiment [6], the activity change, positive = activation is 5.29%. For the same molecule, in experiment [14], the max response was 15.8%.
Take `CCCN(CC1CC1)c1c([N+](=O)[O-])cc(C(F)(F)F)cc1[N+](=O)[O-]`: the Potency entry in experiment [1], in experiment [2], in [4], in experiment [7], in experiment [8] and in experiment [9] was “inactive” each time. In addition, the Potency entry in experiment [10], in [11], in experiment [15], in [19], in experiment [16] and in [17] was “inactive” throughout. Besides, in experiment [18], the Potency result is “inactive”. Besides, the molecule was classed as inactive in experiment [3]. The max response in experiment [14] was 9.65%.
As to `CCCCOC(=O)c1ccccc1C(=O)OCc1ccccc1`, the Potency result in experiment [1], in experiment [2], in [4], in experiment [5], in experiment [7] and in experiment [9] was “inactive” throughout. For the same molecule, the Potency result in experiment [11], in experiment [13], in experiment [15], in [16], in [17] and in experiment [18] was “inactive” each time. Further, the molecule was called inactive in experiment [3]. For the same molecule, the activity change, positive = activation in experiment [6] is 3.01%.
`CC(O)(CS(=O)(=O)c1ccc(F)cc1)C(=O)Nc1ccc(C#N)c(C(F)(F)F)c1` (centres undefined): the Potency entry in [1], in experiment [2], in experiment [9], in experiment [11], in [15] and in experiment [19] was “inactive” throughout. The Potency entry in experiment [17] and in experiment [18] was “inactive” in each case. Besides, the molecule was called inactive in experiment [3]. The Potency in [4] is 41.6 µM (active). Moreover, the activity change, positive = activation in experiment [6] is -29.9% [at 42.5 µM].

The record behind these values is PubChem BioAssay (Tox21).
